The list is not random: actives were taken first. Their share in the collection is about 1.9%.
GALR2 antag = antagonists of human galanin receptor 2 (GALR2); O43603; GALR2-expressing cells, antagonist mode; inhibition, % at 4 µM; actives 0.39% (n = 140,000); AID 828; in the data active = inhibition above about 27%;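 note: cells stimulated with galanin 1-16 at roughly its EC80; 0% = agonist challenge control and 100% = basal control without agonist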
Target sequence (O43603 whole entry, looked up): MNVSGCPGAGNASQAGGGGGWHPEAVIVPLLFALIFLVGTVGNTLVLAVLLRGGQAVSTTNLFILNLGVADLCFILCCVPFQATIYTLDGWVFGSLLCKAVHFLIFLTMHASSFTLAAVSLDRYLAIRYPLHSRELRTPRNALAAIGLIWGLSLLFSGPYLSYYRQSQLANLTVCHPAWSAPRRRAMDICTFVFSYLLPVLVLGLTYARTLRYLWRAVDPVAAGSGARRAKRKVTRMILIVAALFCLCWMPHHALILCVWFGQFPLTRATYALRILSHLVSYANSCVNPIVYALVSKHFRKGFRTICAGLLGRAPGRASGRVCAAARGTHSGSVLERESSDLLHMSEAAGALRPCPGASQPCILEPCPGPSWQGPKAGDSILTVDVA
S1P2 antag = antagonists of human S1P2 receptor; O95136; cell-based S1P2 antagonist assay, inhibition at 5 uM; inhibition, % at 5 µM; actives 0.21% (n = 97,000); AID 736; in the data active = inhibition above about 45%;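 note: CRE beta-lactamase reporter cells expressing human S1P2 stimulated with S1P; 0% = agonist at EC80 alone and 100% = agonist plus reference antagonist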
Target sequence (O95136 whole entry, looked up): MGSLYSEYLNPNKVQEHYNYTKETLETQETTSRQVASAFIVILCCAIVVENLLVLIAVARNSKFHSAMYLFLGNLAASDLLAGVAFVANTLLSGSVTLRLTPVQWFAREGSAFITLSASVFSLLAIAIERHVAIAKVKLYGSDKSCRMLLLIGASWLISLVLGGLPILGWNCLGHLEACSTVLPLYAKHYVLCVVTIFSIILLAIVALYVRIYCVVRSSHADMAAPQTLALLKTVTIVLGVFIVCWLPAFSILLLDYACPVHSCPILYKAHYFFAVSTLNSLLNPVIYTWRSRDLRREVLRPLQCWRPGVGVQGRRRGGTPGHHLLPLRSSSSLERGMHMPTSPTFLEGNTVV
FAK blocker = inhibitors of human focal adhesion kinase; Q05397; biochemical FAK kinase activity assay; inhibition, %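 (tested at 7 µM)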; actives 0.84% (n = 97,000); in the data active = inhibition above about 19%;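 note: 0% = DMSO and 100% = reference compound high control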
S1P2 agonist = activates the human S1P2 receptor; O95136; actives 0.46% (n = 97,000); activation, % at 4.5 µM; S1P2-expressing cell line, agonist reporter read-out; AID 729; in the data active = activation above about 16%;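 note: 0% = vehicle low control and 100% = maximal reference agonist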
sdo1 growth = compounds rescuing growth of sdo1-depleted yeast, bone marrow failure model | S. cerevisiae sdo1-depleted JHY4D growth rescue, OD600 30 h; stronger effect = higher value; pdr5 snq2 efflux-pump mutant strain | z-score at 10 µM | AID 817 | actives 0.21% (n = 140,000);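 active = z-score above 3 at both the 24 hr and the 30 hr optical density reads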;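 note: z-score against mean and SD of all compound wells on the same plate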
GALR2 agonist = activates the human galanin receptor 2; O43603; GALR2-expressing cells, agonist activation read-out; activation, % (concentration not given with the values); actives 0.48% (n = 140,000); in the data active = activation above about 5%, passing the limit was not always enough;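 note: 0% = vehicle buffer wells and 100% = reference agonist at full effect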
GALR2 ag confirm = GALR2 (human) agonism confirmed | actives 10% (n = 460) | shares compounds with GALR2 agonist | GALR2-expressing cells, agonist activation | activation, % at 5.6 µM; in the data active = activation above about 8.4%;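 note: 0% = buffer-only vehicle wells and 100% = full reference agonist response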
BLA act counter = activates beta-lactamase reporter in GALR2 agonist counterscreen; shares compounds with GALR2 agonist; CHO NFAT-bla reporter, beta-lactamase FRET activation; activation, % at 5.6 µM; actives 10% (n = 460);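 active = activation above the screen-wide mean activation plus 3 SD, cut at about 8% in these data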;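 note: 0% = DMSO with PBS wells and 100% = thapsigargin positive control wells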
Numbers without * were called inactive; x = no result shown; [ ] = dose if it differs, or a comment.

SMILES | GALR2 antag | S1P2 antag | FAK blocker | S1P2 agonist | sdo1 growth | GALR2 agonist | GALR2 ag confirm | BLA act counter
CCCOc1ccccc1Cn1c(=O)oc2ccc(C)cc21 | 13.9 | -14.7 | 2.2 | 3.9 | 0.21 | 0.0 | x | x
CCN(CC)CCNc1ncnc2c1[nH]c1ccc(OC)cc12 | 14.5 | 13.7 | 8.1 | -6.4 | -0.62[13.3 µM] | -3.5 | x | x
S=c1[nH]nc(-c2cc3c(s2)-c2ccccc2CC3)o1 | 1.9 | 13.6 | -3.3 | 8.6 | -0.95 | 9.9 | 2.2 | 5.2
Cc1c(Cl)c([N+](=O)[O-])nn1CC(=O)N1CCCC1 | -1.9 | x | x | x | 0.35 | -1.6 | x | x
O=C(Cn1cnc2ccccc2c1=O)Nc1nnc(SCc2ccccc2)s1 | -1.1 | 16.8 | 2.2 | -2.2 | -0.55 | -1.0 | x | x
COc1ccc(C2=NOC(C(=O)Nc3cc(Br)ccc3O)C2)cc1OC (stereo not given) | -3.3 | -10.7 | -6.1 | -3.7 | -0.55 | 20.8* | 0.0 | -2.4
Cc1cc2c(c(=O)n1Cc1ccc3c(c1)OCO3)C(c1cccnc1)C(C#N)=C(N)O2 (stereo not given) | -2.6 | 9.3 | -4.7 | -11.4 | 0.5 | 23.3* | -0.8 | -1.6
COc1ccc(-n2c(C(C)(C)C)csc2=Nc2c(C)n(C)n(-c3ccccc3)c2=O)cc1 | 12.3 | x | x | x | 1.24 | -1.3 | x | x
CC(C)N1C(=O)/C(=C\c2nc3ccccc3c(=O)n2-c2ccccc2)c2ccccc21 | -14.3 | x | x | x | -1.28 | 40.9* | 0.9 | 1.8
Cc1ccc(NC2=Nc3ccccc3CC2)cc1 | 5.0 | -8.7 | -0.6 | -0.5 | 0.35 | -0.2 | x | x
COc1ccc(C2=NOC(C(=O)NCCCN3CCOCC3)C2)cc1 (stereo not given) | -0.8 | 20.6 | 1.6 | -7.4 | -0.49 | -1.0 | x | x
Cc1ccc(-c2nnn(CC(=O)N3CCCc4ccccc43)n2)cc1 | -6.5 | 8.8 | -3.2 | -6.3 | -1.36 | -1.9 | x | x
N=c1oc2cc(O)ccc2cc1C(=O)Nc1nc2ccccc2s1 | -36.8 | x | x | x | -0.6 | 25.5* | 35.5* | 93.8*
Cc1ccc(NC(=O)CCC(=O)NNC(=O)c2ccco2)cc1C | 7.1 | 7.5 | -2.6 | -11.3 | 0.88 | 17.6* | -1.0 | -1.1
CC(=O)Nc1ccc(NC(=O)CN(c2ccccc2Cl)S(C)(=O)=O)cc1 | -0.4 | -7.9 | -1.8 | 1.5 | 1.18 | -2.1 | x | x
COc1cc(/C=N/NC(=S)NCCN2CCOCC2)ccc1O | 0.0 | x | x | x | 1.19 | -0.7 | x | x
COC(=O)Cc1c(C)c2cc(Cl)c(OC(=O)c3ccco3)cc2oc1=O | 13.4 | -12.9 | 0.4 | 4.5 | -0.56 | 12.7* | 0.8 | 3.0
O=C(Cn1c2ccccc2c(=O)c2ccccc21)Nc1cccc(F)c1 | 0.0 | x | x | x | -0.81 | 11.9* | 9.1* | 13.7*
CCOc1ccc(NC(=S)NC(=O)c2c(Cl)c(C)nn2C)c([N+](=O)[O-])c1 | 3.1 | x | x | x | -0.64 | 8.6* | 1.3 | 2.1
Cc1cc(=O)[nH]c(-n2nc(C)c(Oc3ccccc3O)c2C)n1 | -30.5 | 20.0 | -4.9 | -1.1 | 0.42 | 32.2* | 27.4* | 59.8*
Cc1c(Cl)c([N+](=O)[O-])nn1CC(=O)NC12CC3CC(CC(C3)C1)C2 | -17.7 | -20.4 | 7.6 | -1.9 | -0.95 | 38.3* | -0.2 | -0.3
O=C(CSc1ncc(-c2ccccc2)n1C1CCCC1)N1CCc2ccccc21 | 6.9 | 3.8 | 8.7 | -0.9 | -0.8 | -2.2 | x | x
COc1cccc2sc(Nc3nc4ccc(NC(C)=O)cc4s3)nc12 | 3.5 | x | x | x | 0.04 | 10.3* | 3.1 | 7.2
Cc1ccccc1C(=O)Nc1nncs1 | -2.8 | -13.5 | -1.9 | -5.3 | 0.59 | 26.1* | -0.6 | -2.8
CCN(Cc1nc2ccccc2c(=O)[nH]1)Cc1cc(=O)oc2cc(OC)ccc12 | -0.7 | 1.5 | 0.9 | -2.0 | 1.01 | -2.0 | x | x
SMILES | GALR2 antag | S1P2 antag | FAK blocker | S1P2 agonist | sdo1 growth | GALR2 agonist | GALR2 ag confirm | BLA act counter
CC(C)c1ccc(-c2nc(N3CCCCCC3)nc3n[nH]c(N)c23)cc1 | -3.0 | 5.5 | 1.8 | -5.2 | 0.5 | -3.0 | x | x
CC(=O)NC1=C(N(C)C2CCS(=O)(=O)C2)C(=O)c2ccccc2C1=O (stereo not given) | 0.0 | x | x | x | 1.21 | 35.5* | -1.1 | -1.6
COc1cc(/C=N/NC(=O)c2cc(-c3cccn3C)n[nH]2)cc(OC)c1OC | 2.9 | 9.0 | 2.9 | 8.0 | 0.32 | -1.5 | x | x
Cc1ccccc1C(=O)NC(=S)Nc1sc2c(c1C#N)CCC(C)C2 (stereo not given) | 10.1 | -2.6 | -3.3 | -5.9 | -0.62 | -0.2 | x | x
O=C(CCSc1ccccc1)Nc1ccccc1C(=O)N1CCCC1 | -1.8 | x | x | x | 0.17 | 0.0 | x | x
N=c1oc2ccccc2cc1-c1nc(-c2ccccc2)cs1 | 1.5 | x | x | x | -1.01 | 19.7* | 2.9 | 5.4
O=C(O)c1ccc(COc2ccccc2[N+](=O)[O-])o1 | -1.6 | x | x | x | 1.94 | 0.2 | x | x
CCOC(=O)C1=CN(C)C=C(C(=O)OCC)C1c1ccsc1 | -1.2 | 2.7 | 5.1 | 12.0 | -0.8 | 9.8 | 1.6 | 5.1
CC(=O)Nc1ccc(Nc2ncnc3c2cnn3-c2ccc(C)cc2C)cc1 | -5.2 | -1.1 | 0.2 | -7.5 | -0.23 | 76.1* | -0.9 | -2.4
CNC(=O)CCn1nc(-c2ccccc2)c2ccccc2c1=O | -5.4 | 19.3 | -5.5 | -8.4 | 0.12 | 0.1 | x | x
O=C(CCCOc1ccc(Cl)cc1Cl)NCC1CCCO1 (stereo not given) | 10.8 | -5.4 | -1.7 | -8.6 | 0.22 | -3.3 | x | x
COc1cc(/C=N/NC(=O)c2ccc(COc3cc(C)ccc3C(C)C)cc2)cc(OC)c1O | 0.1 | x | x | x | -1.54 | 8.4* | 7.6 | -1.2
CC(=O)Nc1c(S(=O)(=O)c2ccccc2)c2nc3ccccc3nc2n1Cc1ccccc1 | -7.0 | 3.7 | -3.8 | 4.0 | 0.09 | 10.1 | 0.7 | 6.2
COc1ccc(NC(=O)C2=C(C)C(=O)OC23CCC(C)CC3)cc1Cl (stereo not given) | -23.9 | -8.3 | -0.2 | -1.5 | -0.98 | 84.4* | -0.7 | -1.5
CC(C)C1N=C2c3ccccc3N=C(SCc3cc(=O)n4ccccc4n3)N2C1=O (stereo not given) | -1.6 | -4.1 | -5.7 | -2.6 | x | 2.2 | x | x
CC1CCN(CCOc2ccc(OCc3ccccc3)cc2)CC1 | 3.1 | x | x | x | -1.17 | 0.9 | x | x
COc1cc(-c2noc(CCCC(=O)NC3CCCCC3)n2)cc(OC)c1OC | -5.1 | -3.1 | -3.6 | -5.7 | 1.14 | 25.9* | -0.5 | -0.6
CCOC(=O)c1cc(C(=O)OCC)c2ccccn2c1=O | -8.0 | -23.6 | 0.1 | 12.1 | 0.2 | 15.1* | 1.8 | 5.9
Cc1nn(C(=O)CNS(=O)(=O)c2ccccc2)c(C)c1Sc1ccc(Cl)cc1 | -2.0 | x | x | x | -0.92 | 0.8 | x | x
COc1ccc(OC)c2sc(NC(=O)c3ccc(Br)s3)nc12 | 15.3 | x | x | x | -2.14 | 13.4* | -1.0 | -1.9

Compound activity: PubChem BioAssay, several laboratories
